The nature of this assay: NCI Yeast Anticancer Drug Screen. Data for the rad50 strain (AID 155).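 Note: 0% = growth of vehicle-only cultures of the same strain.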 To be noted: S. cerevisiae rad50 strain growth inhibition, active compounds read high. On the procedure:
Growth inhibition of yeast strains with defined genetic alterations is measured as a screen for potential anti-cancer activity. Selected strains with alterations in DNA damage repair or cell cycle control were exposed to compounds and growth inhibition was measured relative to vehicle treated controls. The strain used in this assay is rad50

Where [1] appears, read: at 5.0 µM (retest, dose inferred, filed as 0.5).
The mark [2] stands for this setting: at 50.0 µM (retest, dose inferred, filed as 5.0).

This is part of a sample that, as a whole, favours compounds with a hit. Of some 79,000 tested, about 15% had one in any assay. A number with no mark means an inactive call. The source made the active and inactive calls. Cut-off read from the data, not from the text of the source: active = growth inhibition above about 70%; inactive = the rest.

As to `Oc1ccc2ccccc2c1/C=N\Sc1ccccc1`, the growth inhibition reads like this: under setting [1], 11%; under setting [2], 99% (active); (at 50.0 µM) 97.5% (active).

In the case of `CCCN(CCC)C(=O)c1cccc2ccccc12`, the growth inhibition under setting [1] is 3%, the growth inhibition under setting [2] was 7% and the growth inhibition (at 50.0 µM) was 6.8%.

In the case of `Nc1ccc(O)c(=O)cc1`, the growth inhibition reads like this: under setting [1], -1%; under setting [2], 1%; (at 50.0 µM) 50.2%.

As for `Clc1ccc(CN2COc3c(ccc4cccnc34)C2)c(Cl)c1`, the growth inhibition was 2% under setting [1], 91% (active) under setting [2] and 98.1% (active) (at 50.0 µM).

`O=C(/C=C\c1ccccc1)/C=C/c1ccccc1`: the growth inhibition was 4% under setting [1], 39% under setting [2] and 40.5% (at 50.0 µM).

Take `Cc1cccc(NC(=O)Oc2ccc(Cl)c3cccnc23)c1`: the growth inhibition is 75% (active) under setting [1], 99% (active) under setting [2] and 88.5% (active) (at 50.0 µM).

Consider `Cc1ccc(S(=O)(=O)C(=S)Sc2ccccc2)cc1`, for which the growth inhibition is, setting by setting: under setting [1], 6%; under setting [2], 82% (active); (at 50.0 µM) 45.5%.

As for `C/C(O)=C(/C=N\C(=S)Nc1ccc(Cl)c(Cl)c1)C(=O)Nc1ccccc1C`, the growth inhibition is -11% under setting [1], 40% under setting [2] and 67% (at 50.0 µM).

In the case of `CCCCCCCCCCCC(=O)N(CCCCCCCCC)CC(O)C(O)C(OC1OC(CO)C(O)C(O)C1O)C(O)CO` (configuration not stated), the growth inhibition was 0% under setting [1], 97% (active) under setting [2] and 82.5% (active) (at 50.0 µM).

For the compound `c1ccc2cc3nc4ccccc4nc3cc2c1`, the growth inhibition is 44% under setting [1], 82% (active) under setting [2] and 87.9% (active) (at 50.0 µM).

Consider `O=C1C(Cl)=CC(=NCl)C=C1Cl`, for which the growth inhibition runs as follows: under setting [1], 59%; under setting [2], 83% (active); (at 50.0 µM) 89.1% (active).

With `Clc1ccccc1CCc1cc(-c2ccccc2)n[nH]1`, the growth inhibition under setting [1] is -14%, the growth inhibition under setting [2] is 97% (active) and the growth inhibition (at 50.0 µM) was 96.8% (active).

For the compound `CCc1cccc(CC)c1NC(=O)CS`, the growth inhibition under setting [1] is -151%, the growth inhibition under setting [2] was 93% (active) and the growth inhibition (at 50.0 µM) was 98% (active).

`COC(=O)/C(Br)=C(\Br)c1ccccc1`: the growth inhibition runs as follows: under setting [1], 6%; under setting [2], 13%; (at 50.0 µM) -11.4%.

For the origin of these results see PubChem BioAssay (NCI).
